Experimental data published in PubChem BioAssay AID720566 (Broad Institute, 2013).
Entries with a potency or affinity are not part of this list.

Biological target: Protein disulfide-isomerase A6 (Homo sapiens) (UniProt Q15084)
Test: reduced insulin turbidity driven by ERp5 (PDIA6) – biochemical, absorbance 650 nm, cherry-picked samples, dose response (AID 720566);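 note: negative values mean less insulin aggregation so ERp5 inhibition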
Conditions: Recombinant ERp5 insulin aggregation; series mostly up to 35 µM; activity change, negative = inhibition: at the top concentration;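 active = in all runs, an absorbance decrease of 25% or more of the average positive control decrease; inconclusive = runs conflict, with both active and inactive results; inactive = all runs inactive, opposite-direction effects included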

Sequence of Protein disulfide-isomerase A6 (Homo sapiens) (Q15084 whole entry, looked up): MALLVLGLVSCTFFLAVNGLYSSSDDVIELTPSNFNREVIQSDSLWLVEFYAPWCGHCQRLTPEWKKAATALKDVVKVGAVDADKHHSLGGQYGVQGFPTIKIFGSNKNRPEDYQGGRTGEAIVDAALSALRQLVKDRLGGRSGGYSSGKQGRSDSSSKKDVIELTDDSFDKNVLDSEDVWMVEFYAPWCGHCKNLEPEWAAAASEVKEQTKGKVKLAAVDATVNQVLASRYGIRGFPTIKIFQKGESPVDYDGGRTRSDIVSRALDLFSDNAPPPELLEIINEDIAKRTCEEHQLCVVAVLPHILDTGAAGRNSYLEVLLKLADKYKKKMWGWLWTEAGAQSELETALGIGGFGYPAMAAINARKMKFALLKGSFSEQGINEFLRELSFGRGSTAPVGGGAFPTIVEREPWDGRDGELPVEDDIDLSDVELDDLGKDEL

Activity change, negative = inhibition, inactive:
C[C@H](CO)N1C[C@H](C)[C@H](CN(C)Cc2cncnc2)Oc2ncc(-c3cccc(C#N)c3)cc2C1=O 1.45%, C[C@@H]1CN([C@H](C)CO)C(=O)Cc2cc(NC(=O)Nc3cccc4ccccc34)ccc2O[C@@H]1CN(C)Cc1ccc(C(F)(F)F)cc1 5.59%, O=C(C[C@@H]1C[C@H]2c3cc(NC(=O)Nc4ccccc4F)ccc3O[C@H]2[C@H](CO)O1)NCC(F)(F)F 0.289%, C[C@@H]1CN([C@@H](C)CO)C(=O)c2cc(C#CC3(O)CCCC3)cnc2O[C@H]1CN(C)C(=O)Cc1cccnc1 3.35%, O=C(C[C@@H]1CC[C@@H]2[C@H](COC[C@@H](O)CN2S(=O)(=O)c2ccccc2)O1)NCCN1CCCC1 2.02%, C[C@@H]1CN([C@@H](C)CO)C(=O)c2cc(NS(=O)(=O)c3ccccc3)ccc2O[C@H]1CN(C)C(=O)Nc1ccc2c(c1)OCO2 3.54% [at 30 µM], C[C@H](CO)N1C[C@H](C)[C@H](CN(C)S(=O)(=O)c2cn(C)cn2)Oc2ncc(C#Cc3ccccc3)cc2C1=O -0.289%, CO[C@H]1CN(C)C(=O)c2cc(NC(=O)CC(F)(F)F)ccc2OC[C@H](C)N(C(=O)C2CC2)C[C@@H]1C 2.98% [at 30 µM], C[C@H](CO)N1C[C@H](C)[C@@H](CN(C)Cc2ccc(C(=O)O)cc2)Oc2ccc(NS(=O)(=O)c3cccs3)cc2CC1=O 3.54%, O=C(NCCCN1CCCC1)c1ccc(CS(=O)(=O)c2c(Cl)cccc2Cl)o1 -2.6%, C[C@@H]1CN([C@H](C)CO)C(=O)c2cc(NC(=O)Nc3cccc4ccccc34)ccc2O[C@@H]1CN(C)C(=O)Nc1cccc2ccccc12 10.4%, CCCC(=O)N1CC2(C1)CN(C(=O)C1CCCCC1)[C@H](CO)c1[nH]c3cc(OC)ccc3c12 3.38%, C[C@H](CO)N1C[C@H](C)[C@H](CN(C)Cc2ccc(C(F)(F)F)cc2)Oc2ccc(NC(=O)Nc3cccc4ccccc34)cc2CC1=O 7.63%, C[C@@H]1CN([C@H](C)CO)C(=O)Cc2cc(NS(=O)(=O)c3ccc(F)cc3)ccc2O[C@@H]1CN(C)S(=O)(=O)c1cn(C)cn1 -5.88%, O=C(C[C@H]1C[C@@H]2c3cc(NC(=O)C4CCC4)ccc3O[C@@H]2[C@H](CO)O1)NCC(F)(F)F 1.45%, COc1ccccc1S(=O)(=O)N1C[C@H](O)COC[C@H]2O[C@@H](CC(=O)O)CC[C@@H]21 1.3%, C[C@H](CO)N1C[C@H](C)[C@@H](CN(C)S(=O)(=O)c2cn(C)cn2)Oc2ccc(NC(=O)c3ccncc3)cc2CC1=O 1.49%, COC(=O)C[C@H]1C[C@H]2c3cc(NC(=O)Cc4ccncc4)ccc3O[C@H]2[C@H](CO)O1 -11.9%, COCC(=O)N(C)C[C@H]1Oc2cc(C#CC(C)(C)O)ccc2S(=O)(=O)N([C@H](C)CO)C[C@H]1C 2.98%, Cc1ccc(NC(=O)c2cccc(S(C)(=O)=O)c2)cc1 3.21%, C[C@H]1CN([C@@H](C)CO)C(=O)Cc2cc(NC(=O)Nc3cccc4ccccc34)ccc2O[C@H]1CN(C)C(=O)Nc1cccc2ccccc12 6.33%, Cc1ccc(S(=O)(=O)N2CCN(C(=O)CCc3nc4ccccc4c(=O)[nH]3)CC2)c(C)c1 22.1%, Cc1cc(Br)cc(Br)c1OCC(=O)NNC(=O)CCC(=O)NCc1ccccc1 0.113%, Cc1noc(C)c1NC(=O)Nc1cccc2c1O[C@H](CN(C)S(=O)(=O)c1ccc(Cl)cc1)[C@@H](C)CN([C@H](C)CO)C2=O -8.97%, O=C(NNC(=O)c1ccc2ccccc2c1)Nc1ccc(F)cc1 -2.38%, C[C@H](CO)N1C[C@H](C)[C@@H](CN(C)S(=O)(=O)c2ccc(Oc3ccccc3)cc2)OCc2cnnn2CCCC1=O 3.54%, O=C(C[C@@H]1C[C@H]2c3cc(NC(=O)C4CCC4)ccc3O[C@H]2[C@@H](CO)O1)NCC(F)(F)F 0.372%, C[C@@H]1CN([C@H](C)CO)C(=O)Cc2cc(NC(=O)Nc3cccc4ccccc34)ccc2O[C@@H]1CN(C)C(=O)Nc1cccc2ccccc12 11.3%, Cc1cccc(Oc2ccc(NS(=O)(=O)c3ccc(C)c(C(=O)O)c3)cc2)c1 -4.87%, CN1CCN(C(=O)C[C@@H]2C[C@@H]3c4cc(NC(=O)C5CCOCC5)ccc4O[C@@H]3[C@H](CO)O2)CC1 -0.931%, C[C@H]1CN([C@@H](C)CO)C(=O)c2cccc(NC(=O)Nc3cccc4ccccc34)c2O[C@@H]1CN(C)C(=O)Nc1ccc(C(F)(F)F)cc1 2.99%, COc1cccc(C(=O)OCC(=O)c2[nH]c(C)c(C(C)=O)c2C)c1 -24.1%, C[C@@H]1CN([C@@H](C)CO)C(=O)c2cc(-c3cccc(C#N)c3)cnc2O[C@H]1CN(C)Cc1cncnc1 1.12%
